Screening data from PubChem.
CYP2C19 inhib – blockers of cytochrome P450 2C19 activity – biochemical, luminescence, ADME assay, primary screen. hit rate 21% among 96,000. inhibition, % at 5 µM. P33261. CYP2C19 Supersomes, luciferin-H EGE luminescence, 30 min. AID 778, 2007;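 active = CYP2C19 inhibition above a set limit at 5 µM in the primary screen, cut at about 50% in these data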;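 note: plate controls were negative control wells for no effect and 2.5 mM tranylcypromine positive control for full effect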
Cav3 T inh – Cav3.2 calcium influx blockers – cell-based, Fluo-4 calcium fluorescence, FDSS, MLSMR library, primary screen | Voltage-dependent T-type calcium channel subunit alpha-1H (Homo sapiens), O95180 | Cav3.2-expressing cells; stronger effect = lower value | B-score at 10 µM | hit rate 4% among 100,000 | AID 449739, 2010;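 active = single-dose well whose peak fluorescence ratio is a statistical outlier from its plate by either plate-standardised score or position-corrected B-score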
Pyk2 oligo antag – antagonists of Pyk2 self-association, primary screen, Q293 cells, FERM NanoBiT luminescence, HTS. Protein-tyrosine kinase 2-beta (Homo sapiens), Q14289. stronger effect = lower value. z-score (the deposit names both 25 µM and 10 µM). hit rate 0.83% among 99,000;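 active = Z-score of -3 or lower, scaled per plate to the spread of control and sample wells; inactive = z-score above -3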;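 note: negative z-score means lost luminescence so less FERM oligomerization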
Target sequence (Q14289 whole entry, looked up): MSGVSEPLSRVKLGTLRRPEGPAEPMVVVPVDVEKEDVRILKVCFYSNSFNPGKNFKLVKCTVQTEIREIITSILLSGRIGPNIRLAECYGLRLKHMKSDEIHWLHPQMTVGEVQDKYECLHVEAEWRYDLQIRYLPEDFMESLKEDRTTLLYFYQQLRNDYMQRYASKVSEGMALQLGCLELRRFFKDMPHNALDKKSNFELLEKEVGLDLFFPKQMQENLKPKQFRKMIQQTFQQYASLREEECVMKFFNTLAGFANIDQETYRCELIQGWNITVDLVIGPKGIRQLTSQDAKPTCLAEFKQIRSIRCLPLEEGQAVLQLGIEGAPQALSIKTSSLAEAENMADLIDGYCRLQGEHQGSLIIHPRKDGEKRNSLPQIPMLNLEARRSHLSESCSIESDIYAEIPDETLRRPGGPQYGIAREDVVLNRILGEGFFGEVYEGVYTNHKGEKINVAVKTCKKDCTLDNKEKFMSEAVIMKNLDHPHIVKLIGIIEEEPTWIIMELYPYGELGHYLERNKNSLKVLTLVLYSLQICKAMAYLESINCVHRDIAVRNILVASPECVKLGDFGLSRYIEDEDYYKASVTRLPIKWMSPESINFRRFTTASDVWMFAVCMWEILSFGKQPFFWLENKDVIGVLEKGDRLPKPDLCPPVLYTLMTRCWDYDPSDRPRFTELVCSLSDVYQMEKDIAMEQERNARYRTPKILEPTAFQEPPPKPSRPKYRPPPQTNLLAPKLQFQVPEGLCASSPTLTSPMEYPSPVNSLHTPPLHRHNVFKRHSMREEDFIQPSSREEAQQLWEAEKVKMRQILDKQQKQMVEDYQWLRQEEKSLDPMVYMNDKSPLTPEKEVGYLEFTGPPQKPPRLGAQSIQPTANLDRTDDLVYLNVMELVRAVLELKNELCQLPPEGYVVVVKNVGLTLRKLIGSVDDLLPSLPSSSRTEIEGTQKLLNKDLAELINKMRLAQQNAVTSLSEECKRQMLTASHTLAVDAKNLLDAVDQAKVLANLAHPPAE
CYP2C9 inh – blockers of cytochrome P450 2C9 activity – biochemical, luminescence, ADME assay, primary screen; CYP2C9 Supersomes, luciferin-H conversion; inhibition, % at 5 µM; hit rate 20% among 96,000;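 active = blocking of liver enzyme CYP2C9 beyond about 50% at 5 µM, limit read from the data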
CYP2C9 act – human CYP2C9 activators, primary screen, biochemical, luminescence. recombinant CYP2C9, luciferin-H conversion; stronger effect = higher value; factor 1 = untreated enzyme, 0 = blocked. AID 1024, 2008. Cytochrome P450 2C9 (Homo sapiens), P11712. activation factor at 5 µM. hit rate 1.4% among 96,000;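 active = activation factor of 2 or more for CYP2C9 at a 5 µM dose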;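 note: 0 = sulfaphenazole-blocked wells and 1 = vehicle-only wells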
CYP2C19 activ – human CYP2C19 activators, primary screen, biochemical, luminescence; Cytochrome P450 2C19 (Homo sapiens), P33261; recombinant CYP2C19, luciferin-H EGE luminescence; stronger effect = higher value; 0 = fully inhibited enzyme, 1 = untreated enzyme; activation factor at 5 µM; 96,000 tested, under 10 active; AID 1025, 2008;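 active = activation factor of at least 2 at 5 µM in the primary screen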;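 note: 0 = wells with 2.5 mM tranylcypromine and 1 = vehicle-only wells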
* marks the source's active call; other numbers are inactive results; x = no result shown. Only some compounds are listed: those with a hit (about 27% of all), similar ones and a draw of the others.

SMILES	CYP2C19 inhib	Cav3 T inh	Pyk2 oligo antag	CYP2C9 inh	CYP2C9 act	CYP2C19 activ
COc1ccc(F)cc1S(=O)(=O)N1CCCC(C)C1 (stereo not drawn)	67*	0.067	0.28	-79	1.8	0.3
O=C(c1nn(Cc2ccccc2)c(=O)c2ccccc12)N1CCN(C/C=C/c2ccccc2)CC1	41	-6.7*	-0.91	82*	0.2	0.6
CCOC(=O)c1ccc2c(c1)nc(SC/C(O)=C(\C#N)c1nc3ccccc3[nH]1)n2CC	17	-0.13	-0.43	14	0.9	0.8
CCC(C)c1ccc(NC(=S)NCc2cccs2)cc1 (stereo not drawn)	58*	-3.2*	-0.43	33	0.7	0.4
C=CCn1c(SCC(=O)Nc2sccc2C#N)nc2sc(C)c(C)c2c1=O	-7	0.1	0.53	30	0.7	1.1
Cc1cccc(NC(=O)CN2C(=O)NC(Cc3ccccc3)C2=O)c1 (stereo not drawn)	47	-1.7	0.2	60*	0.4	0.5
COc1cc(C(=O)N(Cc2cc3cc(C)ccc3[nH]c2=O)CC2CCCO2)cc(OC)c1OC (stereo not drawn)	35	0.6	0.71	63*	0.4	0.6
Cc1ccc(S(=O)(=O)N2c3ccccc3-c3c(ssc3=S)C2(C)C)cc1	x	x	-1.4	x	x	x
CC1C(C#N)=C(N)OC2=C1C(=O)CC(C)(C)C2 (stereo not drawn)	8	x	-0.46	11	0.9	0.9
COc1ccc(N(CC(=O)NCc2ccccc2)S(=O)(=O)c2c(C)nn(C)c2C)cc1	85*	0.54	x	30	0.7	0.2
O=C(CCC(=O)c1ccc(F)cc1)OC1CCOC1=O (stereo not drawn)	78*	-0.0098	0.16	-16	1.2	0.2
Cc1ccc(CCNc2ccccc2C)cn1	x	0.34	1.5	x	x	x
Cc1ccccc1NC(=O)CN(C)S(=O)(=O)c1cccc2cccnc12	72*	0.017	x	88*	0.1	0.3
Cc1cc(C)nc(-n2nc(C)cc2NC(=O)CNCc2ccccc2)n1	33	-0.025	0.33	61*	0.4	0.7
CCN(C(=O)c1cc2cccc(OC)c2oc1=O)c1ccccc1	40	1.5	0.2	-20	1.2	0.6
OC(CNCCc1ccccc1)c1ccccc1 (stereo not drawn)	67*	0.034	0.51	0	1	0.3
CCC(=O)NC(c1ccc([N+](=O)[O-])cc1)c1c(O)ccc2ccccc12 (stereo not drawn)	94*	-1.2	-3.1*	54*	0.5	0.1
Cc1ccc(C2=Nc3ccccc3NC(C)(c3ccc(C)o3)C2)o1 (stereo not drawn)	95*	-5.3*	-1.7	69*	0.3	0.1
O=C(Nc1ccn(Cc2c(F)c(F)c(F)c(F)c2F)n1)c1ccc(COc2ccccc2Cl)cc1	43	-0.14	0.25	70*	0.3	0.6
Cc1ccc2c(c1)C(=O)CC1(CCCC1)O2	x	0.49	x	x	x	x
O=C(N/N=C/c1ccncc1)/C(=C/c1ccccc1)NC(=O)c1ccccc1	51*	1.1	0	79*	0.2	0.5
O=C1CC(N2CCN(c3ccc(F)cc3)CC2)C(=O)N1Cc1ccc(N2CCCC2=O)cc1 (stereo not drawn)	22	0.46	1.6	20	0.8	0.8
CC1CCCCN1C(=O)c1cnn2c(C(F)(F)F)cc(-c3ccco3)nc12 (stereo not drawn)	44	0.26	0.72	22	0.8	0.6
Cc1cc(=O)[nH]c(S/C=C/c2ccccc2)n1	17	-0.02	0.6	36	0.6	0.8
O=C(CSc1nc2ccccc2o1)Nc1ccc(N2CCOCC2)c(Cl)c1	73*	-3.8*	0.31	89*	0.1	0.3
SMILES	CYP2C19 inhib	Cav3 T inh	Pyk2 oligo antag	CYP2C9 inh	CYP2C9 act	CYP2C19 activ
COc1ccc(C2NC(=S)N3C(c4ccc(OC)cc4)NC(=S)N23)cc1 (stereo not drawn)	51*	x	-2.2	28	0.7	0.5
CC(=O)OC(C(=O)NC1CCCCC1)c1cccc(C)c1 (stereo not drawn)	47	-0.64	0.96	-24	1.2	0.5
COc1ccc(N(C(=O)c2ccc(F)cc2)C2=CC3CCC(C2)N3C)cc1 (stereo not drawn)	-35	0.65	-0.66	12	0.9	1.4
COc1cccc(-c2csc(N3CCN(C(=O)NC45CC6CC(CC(C6)C4)C5)CC3)n2)c1	x	-3.3*	-1.4	x	x	x
C=CCNC(=S)Nc1sc2c(c1C(=O)OCC)CC(C(C)C)OC2 (stereo not drawn)	15	0.12	-1	9	0.9	0.8
O=C(CCn1nc(-c2ccccc2)c2ccccc2c1=O)NCC1CCCO1 (stereo not drawn)	56*	x	0.13	54*	0.5	0.4
O=C(NCc1ccco1)c1ccc(Cn2c(=O)c3ccccc3n(Cc3cccc(Cl)c3)c2=O)cc1	2	0.12	-1.2	0	1	1
COc1ccc(C(CC(=O)Nc2nccs2)n2cccc2)cc1 (stereo not drawn)	25	-0.6	0.86	26	0.7	0.7
Cc1ccc(C)c(S(=O)(=O)Nc2ccc3scnc3c2)c1	100*	-4.6*	-1.4	66*	0.3	0
O=C(CC1CCCCC1)NCc1cn2ccsc2n1	37	0.13	-0.29	53*	0.5	0.6
Cc1ccc(C(=O)Nc2ccc(S(=O)(=O)N3CCN(C)CC3)cc2)cc1	x	-2.6	-0.1	x	x	x
Cc1cccc(N2CCN(C(=O)n3ccnc3)CC2)c1C	100*	-1.1	0.52	86*	0.1	0
COc1ccc(Br)cc1C(=O)Nc1ccccc1-c1ccccc1	31	-4.6	-3.6*	17	0.8	0.7
NCc1ccc(-c2nc3ccccc3o2)cc1	98*	x	x	70*	0.3	0
O=C1NC(=O)C(c2cn(-c3ccccc3)nc2-c2ccc(F)cc2)N1 (stereo not drawn)	21	x	-1.2	94*	0.1	0.8
CCc1cc2c(=O)n(CC)c(SC(C)C(=O)Nc3c(C)n(C)n(-c4ccccc4)c3=O)nc2s1 (stereo not drawn)	23	2.1	1.1	46	0.5	0.8
CC(C)N1CC(O)=C(c2ccccc2)C1=N	-9	0.42	-0.27	3	1	1.1
COc1ccc(Cl)cc1Nc1nc(-c2sc(NC(=O)c3ccco3)nc2C)cs1	43	-0.2	x	62*	0.4	0.6
COc1ccc(N2CCN(S(=O)(=O)c3ccc4c(c3)CCCC4)CC2)c([N+](=O)[O-])c1	29	-0.73	-1.8	-47	1.5	0.7
Cc1cc(C)c(S(=O)(=O)N(CC(=O)NCc2cccnc2)C2CCCCC2)c(C)c1	99*	-1.7	-0.88	94*	0.1	0
